# Results published in PubChem BioAssay (Tox21).
# Results filed as inconclusive are left out. Entries that show only a call come without a potency. The source holds several records for some structures; these can differ, active in one and inactive in another. The source made the active and inactive calls. Unless noted, the call rests on the fitted dose curve.
# Columns and labels:
# [1] = qHTS assay to identify small molecule antagonists of the sonic hedgehog signaling (Shh) pathway (AID 1259369); further: nearly all actives have a fitted effect of over 45% in size; further: potency means the concentration at half of the fitted maximal effect
# Procedure, shortened: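 For antagonist detection, the reporter line received test compounds together with conditioned medium, incubated 24hr at 37 C, 5% CO2, then luminescence was recorded following 30min room-temperature luciferase reagent incubation.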
# [2] = target: Estrogen receptor beta (Homo sapiens) (UniProt Q92731); experiment: qHTS assay to identify small molecule agonists of the estrogen receptor beta (ER-beta) signaling pathway (AID 1259377; active means well fitted activation curve with a large enough effect in the signal ratio in the repeat runs, not every such curve was filed as active; the % refers to the signal ratio)
# Estrogen receptor beta (Homo sapiens), sequence (Q92731 whole entry, looked up): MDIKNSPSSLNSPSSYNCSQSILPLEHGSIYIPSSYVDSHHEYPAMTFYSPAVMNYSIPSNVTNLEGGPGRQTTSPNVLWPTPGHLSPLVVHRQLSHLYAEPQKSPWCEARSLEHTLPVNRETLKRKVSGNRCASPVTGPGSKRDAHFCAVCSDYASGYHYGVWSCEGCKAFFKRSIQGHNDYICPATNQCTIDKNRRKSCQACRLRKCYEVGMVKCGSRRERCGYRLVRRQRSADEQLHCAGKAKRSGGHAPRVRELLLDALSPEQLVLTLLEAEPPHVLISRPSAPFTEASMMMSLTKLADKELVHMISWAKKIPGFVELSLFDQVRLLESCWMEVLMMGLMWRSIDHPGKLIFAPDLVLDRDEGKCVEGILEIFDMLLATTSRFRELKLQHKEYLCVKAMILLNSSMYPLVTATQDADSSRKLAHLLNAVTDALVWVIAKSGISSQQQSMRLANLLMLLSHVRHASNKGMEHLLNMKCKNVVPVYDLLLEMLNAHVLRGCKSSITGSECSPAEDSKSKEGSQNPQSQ
# Procedure, shortened: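 ER-beta-UAS-bla HEK293T cells in medium with 2% charcoal-stripped FBS were exposed to compounds for 16 h at 37C. Beta-lactamase reporter activity was read as fluorescence after 2 h with LiveBLAzer B/G FRET substrate at room temperature.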
# [3] = target: Estrogen receptor beta (Homo sapiens) (UniProt Q92731); experiment: qHTS assay to identify small molecule antagonists of the estrogen receptor beta (ER-beta) signaling pathway (AID 1259378; active means well fitted inhibition curve with a large enough effect in the signal ratio in the repeat runs, not every such curve was filed as active; the % refers to the signal ratio)
# Procedure, shortened: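 ER-beta-UAS-bla HEK293T (GripTite) cells in 2% charcoal-stripped FBS medium were preincubated 6 hr at 37C, dosed with compound, then stimulated with 1 nM E2 (final) for 16 hr; beta-lactamase reporter read by B/G FRET fluorescence after 2 hr substrate loading.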
# [4] = qHTS assay to identify small molecule agonists of the androgen receptor (AR) signaling pathway in the presence of an antagonist - cell viability counter screen (AID 1259379; active means well fitted curve in the direction sought with a large enough effect in the repeat runs; an effect the other way counts as inactive or inconclusive; further: nearly all actives have a fitted effect of over 25% in size; further: potency means the concentration at half of the fitted maximal effect)
# Procedure, shortened: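 Seed MDA-kb2 at 3,000 cells/well; incubate 5 hr, 37C, 0% CO2. Add nilutamide to 3.0uM final, then pin compounds at 15 concentrations. Incubate 16 hr. Add CellTiter-Fluor at 15 hr, read fluorescence after 1 hr.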
# [5] = qHTS assay to identify small molecule agonists of the estrogen receptor beta (ER-beta) signaling pathway - cell viability counter screen (AID 1259380; active means well fitted curve in the direction sought with a large enough effect in the repeat runs; an effect the other way counts as inactive or inconclusive; further: nearly all actives have a fitted effect of over 30% in size)
# Procedure, shortened: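 CellTiter-Glo read, 30 min RT, same wells as bla assay; cells ER-beta-UAS-bla HEK293T; 16 hr compound, 37C; medium 2% charcoal-stripped FBS.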
# [6] = qHTS assay to identify small molecule antagonists of the estrogen receptor beta (ER-beta) signaling pathway - cell viability counter screen (AID 1259382; active means well fitted curve in the direction sought with a large enough effect in the repeat runs; an effect the other way counts as inactive or inconclusive; further: nearly all actives have a fitted effect of over 55% in size; further: potency means the concentration at half of the fitted maximal effect)
# Procedure, shortened: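 In this multiplexed counter screen, cells were seeded at 2,000 per well in medium with 2% charcoal-stripped FBS and incubated 6 hr before compound and 1nM final E2 were added. Sixteen hours later, ATP-based luminescence reported viability.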
# [7] = target: Estrogen receptor (Homo sapiens) (UniProt P03372); experiment: qHTS assay to identify small molecule agonists of the estrogen receptor alpha (ER-alpha) signaling pathway in the presence of an antagonist (AID 1259383); further: top concentration of the series differs between compounds; nearly all actives have a fitted effect of over 15% in size
# Estrogen receptor (Homo sapiens), sequence (P03372 whole entry, looked up): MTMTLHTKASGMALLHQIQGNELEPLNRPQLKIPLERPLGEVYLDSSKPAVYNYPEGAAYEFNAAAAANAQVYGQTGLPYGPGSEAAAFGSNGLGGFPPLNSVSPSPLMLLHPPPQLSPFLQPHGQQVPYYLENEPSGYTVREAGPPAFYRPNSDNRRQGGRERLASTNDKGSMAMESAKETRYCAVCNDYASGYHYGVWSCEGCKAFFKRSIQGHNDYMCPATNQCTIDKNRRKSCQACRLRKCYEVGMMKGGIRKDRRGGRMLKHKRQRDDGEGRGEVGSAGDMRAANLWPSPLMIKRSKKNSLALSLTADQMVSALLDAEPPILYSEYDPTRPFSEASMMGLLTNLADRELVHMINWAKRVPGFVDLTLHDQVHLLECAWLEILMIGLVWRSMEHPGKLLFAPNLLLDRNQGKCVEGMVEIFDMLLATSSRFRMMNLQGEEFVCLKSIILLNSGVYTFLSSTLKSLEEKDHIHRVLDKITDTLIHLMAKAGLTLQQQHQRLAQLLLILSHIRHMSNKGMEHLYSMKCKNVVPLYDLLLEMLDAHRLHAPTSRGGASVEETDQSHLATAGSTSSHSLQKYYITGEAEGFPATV
# Procedure, shortened: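 Stably transfected VM7Luc4E2 reporter cells, kept 5 days in charcoal-stripped serum, received ICI-182,780 at 10.0nM final before compound addition. Following 22hr incubation at 37C and 5% CO2, luciferase signal was read by luminescence.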
# [8] = qHTS assay to identify small molecule agonists or antagonists of the thyroid stimulating hormone receptor (TSHR) signaling pathway - wild type cell line counter screen (AID 1259384)
# Procedure, shortened: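 Wild-type HEK293 cells were plated 18 h at 37 C/5% CO2, pin-dosed with compound plus Ro20-1724 medium, held 30 min at room temperature, then given cAMP-d2 and anti-cAMP-cryptate; fluorescence was read after 1 h. Fifteen concentrations, triplicate.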
# [9] = target: Thyrotropin receptor (Homo sapiens) (UniProt P16473); experiment: qHTS assay to identify small molecule antagonists of the thyroid stimulating hormone receptor (TSHR) signaling pathway (AID 1259385); further: nearly all actives have a fitted effect of over 20% in size
# Thyrotropin receptor (Homo sapiens), sequence (P16473 whole entry, looked up): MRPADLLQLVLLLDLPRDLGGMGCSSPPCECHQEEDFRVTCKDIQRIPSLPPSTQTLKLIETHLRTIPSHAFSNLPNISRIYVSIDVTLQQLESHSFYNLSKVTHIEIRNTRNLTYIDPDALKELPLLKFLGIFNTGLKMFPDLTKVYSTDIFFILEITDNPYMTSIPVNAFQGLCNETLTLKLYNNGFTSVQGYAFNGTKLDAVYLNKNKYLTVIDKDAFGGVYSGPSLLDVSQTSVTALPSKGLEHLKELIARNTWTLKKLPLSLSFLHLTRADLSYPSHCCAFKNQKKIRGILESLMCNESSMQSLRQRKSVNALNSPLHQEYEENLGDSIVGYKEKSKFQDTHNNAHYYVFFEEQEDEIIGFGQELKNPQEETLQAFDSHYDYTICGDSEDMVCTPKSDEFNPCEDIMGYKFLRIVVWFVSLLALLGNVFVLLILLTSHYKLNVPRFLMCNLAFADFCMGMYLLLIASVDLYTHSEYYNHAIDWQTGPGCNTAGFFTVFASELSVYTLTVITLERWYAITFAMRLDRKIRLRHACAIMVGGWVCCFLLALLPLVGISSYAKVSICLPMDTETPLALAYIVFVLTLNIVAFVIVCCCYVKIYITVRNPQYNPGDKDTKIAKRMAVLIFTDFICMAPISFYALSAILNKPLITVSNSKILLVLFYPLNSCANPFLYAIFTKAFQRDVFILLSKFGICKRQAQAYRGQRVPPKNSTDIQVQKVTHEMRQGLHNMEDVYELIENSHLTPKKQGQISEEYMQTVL
# Procedure, shortened: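 TSHR-HEK293 cells were plated and held 18 h at 37C/5% CO2, then given compound plus Ro20-1724 and stimulated with TSH at 1.5 ng/mL final. After 30 min at room temperature, cAMP was detected with cAMP-d2/anti-cAMP-cryptate (1 h) by fluorescence.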
# [10] = qHTS assay to identify small molecule agonists of the estrogen receptor alpha (ER-alpha) signaling pathway in the presence of an antagonist - cell viability counter screen (AID 1259386; active means well fitted curve in the direction sought with a large enough effect in the repeat runs; an effect the other way counts as inactive or inconclusive;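 further: cells exposed to compounds for 22 h at 37 °C before the viability read; nearly all actives have a fitted effect of over 30% in size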; further: potency means the concentration at half of the fitted maximal effect)
# Procedure, shortened: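 Viability counter screen using VM7Luc4E2 (full-length ER-alpha, four ERE-luciferase). The cells were treated with compounds alongside ICI-182,780 10.0nM for 22hr, and live-cell protease fluorescence was quantified with CellTiter-Fluor.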
# [11] = target: Progesterone receptor (Homo sapiens) (UniProt P06401); experiment: qHTS assay to identify small molecule agonists of the progesterone receptor (PR) signaling pathway (AID 1346784); further: nearly all actives have a fitted effect of over 30% in size
# Progesterone receptor (Homo sapiens), sequence (P06401 whole entry, looked up): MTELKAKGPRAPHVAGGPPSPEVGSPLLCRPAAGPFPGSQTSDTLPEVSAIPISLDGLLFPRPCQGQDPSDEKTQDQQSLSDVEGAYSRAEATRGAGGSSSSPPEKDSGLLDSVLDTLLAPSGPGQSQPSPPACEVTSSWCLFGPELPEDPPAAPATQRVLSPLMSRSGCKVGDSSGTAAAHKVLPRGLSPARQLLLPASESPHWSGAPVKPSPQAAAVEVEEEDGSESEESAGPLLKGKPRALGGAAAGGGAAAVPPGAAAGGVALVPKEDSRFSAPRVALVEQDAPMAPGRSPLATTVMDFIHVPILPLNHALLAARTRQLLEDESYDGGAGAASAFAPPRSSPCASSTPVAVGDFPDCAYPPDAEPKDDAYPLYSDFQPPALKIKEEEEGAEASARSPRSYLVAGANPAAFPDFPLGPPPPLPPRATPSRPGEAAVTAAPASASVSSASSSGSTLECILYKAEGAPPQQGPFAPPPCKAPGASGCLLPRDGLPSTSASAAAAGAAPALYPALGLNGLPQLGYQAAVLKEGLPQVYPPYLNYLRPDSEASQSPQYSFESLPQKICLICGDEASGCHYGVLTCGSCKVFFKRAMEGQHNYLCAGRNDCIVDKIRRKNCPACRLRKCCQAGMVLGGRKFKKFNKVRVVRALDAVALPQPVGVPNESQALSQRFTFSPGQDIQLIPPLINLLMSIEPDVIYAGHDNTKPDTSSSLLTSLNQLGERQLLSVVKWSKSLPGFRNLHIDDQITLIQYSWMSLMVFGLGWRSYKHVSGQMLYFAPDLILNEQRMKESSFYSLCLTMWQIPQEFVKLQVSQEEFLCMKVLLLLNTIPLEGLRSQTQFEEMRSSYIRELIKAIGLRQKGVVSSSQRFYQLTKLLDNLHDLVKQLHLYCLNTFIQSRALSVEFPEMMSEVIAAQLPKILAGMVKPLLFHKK
# Procedure, shortened: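 PR-UAS-bla HEK 293T cells (beta-lactamase reporter under UAS) in 2% charcoal-stripped FBS, dosed with 23 nL compound after 6 hr, incubated 16hr at 37C. LiveBLAzer B/G FRET substrate added, fluorescence read after 2 hours.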
# [12] = qHTS assay to identify small molecule antagonists of the progesterone receptor (PR) signaling pathway - cell viability counter screen (AID 1346798; active means well fitted curve in the direction sought with a large enough effect in the repeat runs; an effect the other way counts as inactive or inconclusive; further: series mostly up to about 92 µM; nearly all actives have a fitted effect of over 50% in size)
# Procedure, shortened: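 PR-UAS-bla HEK293T cells, 3,000/well in 2% charcoal-stripped FBS medium, dosed with compounds plus R5020 agonist and incubated 16 h at 37C. Viability then measured in the same wells by CellTiter-Glo luminescence after 30 min at RT.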
# [13] = qHTS assay to identify small molecule agonists of the progesterone receptor (PR) signaling pathway - cell viability counter screen (AID 1346799); further: nearly all actives have a fitted effect of over 45% in size
# Procedure, shortened: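 Counter screen in the PR-UAS-bla HEK293T wells (2% charcoal-stripped FBS, 16 h compound exposure at 37 C) after the bla read. CellTiter-Glo added, 30 min at room temperature, luminescence read as cell viability.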
# [14] = qHTS assay to identify small molecule antagonists of the TGF-beta/Smad signaling pathway - cell viability counter screen (AID 1346824; active means well fitted curve in the direction sought with a large enough effect in the repeat runs; an effect the other way counts as inactive or inconclusive; further: nearly all actives have a fitted effect of over 50% in size)
# Procedure, shortened: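 SBE-bla HEK 293T cells were plated overnight at 37 C, then given compounds in DMSO plus TGF-beta1 (added as 0.25 ng/mL solution) for 5 hr. After the bla read, CellTiter-Glo was added to the same wells and luminescence read after 30 min at room temperature.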
# [15] = qHTS assay to identify small molecule agonists of the TGF-beta/Smad signaling pathway - cell viability counter screen (AID 1346829; active means well fitted curve in the direction sought with a large enough effect in the repeat runs; an effect the other way counts as inactive or inconclusive; further: top concentration of the series differs between compounds; nearly all actives have a fitted effect of over 45% in size)
# Procedure, shortened: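 Cytotoxicity counter screen: CellTiter-Glo luminescence (30 min, room temperature) measured in the SBE-bla HEK 293T reporter wells after 5 hr compound treatment at 37 C and the 2 hr substrate step.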
# [16] = qHTS assay to identify small molecule agonists of the TGF-beta/Smad signaling pathway (AID 1346859; active means well fitted activation curve with a large enough effect in the signal ratio in the repeat runs, not every such curve was filed as active; the % refers to the signal ratio; further: series mostly up to about 77 µM)
# Procedure, shortened: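 SBE-bla HEK293T cells plated overnight, then compound exposure for 5 h at 37 C. Beta-lactamase reporter read with LiveBLAzer B/G FRET substrate after 2 h at room temperature, fluorescence at 405 nm excitation, 460/530 nm emission.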
# [17] = target: Thyrotropin-releasing hormone receptor (Homo sapiens) (UniProt P34981); experiment: qHTS assay to identify small molecule antagonists of the thyrotropin-releasing hormone receptor (TRHR) signaling pathway (AID 1346877; active means well fitted inhibition curve with a large enough effect in the repeat runs, not every such curve was filed as active; further: series mostly up to about 51 µM)
# Thyrotropin-releasing hormone receptor (Homo sapiens), sequence (P34981 whole entry, looked up): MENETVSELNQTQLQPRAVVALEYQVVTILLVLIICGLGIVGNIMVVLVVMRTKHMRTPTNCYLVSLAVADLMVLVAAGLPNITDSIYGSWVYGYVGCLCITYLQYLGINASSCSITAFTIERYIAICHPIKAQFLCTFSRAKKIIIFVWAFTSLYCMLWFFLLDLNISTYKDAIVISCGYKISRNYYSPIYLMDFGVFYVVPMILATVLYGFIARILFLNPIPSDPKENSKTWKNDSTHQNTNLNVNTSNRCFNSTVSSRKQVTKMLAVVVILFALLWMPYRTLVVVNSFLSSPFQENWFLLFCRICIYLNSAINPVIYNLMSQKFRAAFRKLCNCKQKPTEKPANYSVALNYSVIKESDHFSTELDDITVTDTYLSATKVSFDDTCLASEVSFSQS
# Procedure, shortened: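 Following an 18 h incubation at 37 °C and a 2 h calcium dye load, TRHR-HEK293 cells were exposed to compound (5 min, room temperature) and challenged with TRH, 1 nM final.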
# [18] = target: Thyrotropin-releasing hormone receptor (Homo sapiens) (UniProt P34981); experiment: qHTS assay to identify small molecule agonists of the thyrotropin-releasing hormone receptor (TRHR) signaling pathway (AID 1346891); further: series mostly up to about 58 µM
# Procedure, shortened: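 HEK293 cells expressing TRHR plated 18 h at 37 C/5% CO2, calcium dye-loaded 2 h at 37 C, then compound added (agonist mode); kinetic calcium fluorescence read 3 min at 1 s intervals; 15 concentrations in triplicate.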
# [19] = target: Androgen receptor (Homo sapiens) (UniProt P10275); experiment: qHTS assay to identify small molecule agonists of the androgen receptor (AR) signaling pathway in the presence of an antagonist (AID 1259381); further: nearly all actives have a fitted effect of over 15% in size; further: potency means the concentration at half of the fitted maximal effect
# Androgen receptor (Homo sapiens), sequence (P10275 whole entry, looked up): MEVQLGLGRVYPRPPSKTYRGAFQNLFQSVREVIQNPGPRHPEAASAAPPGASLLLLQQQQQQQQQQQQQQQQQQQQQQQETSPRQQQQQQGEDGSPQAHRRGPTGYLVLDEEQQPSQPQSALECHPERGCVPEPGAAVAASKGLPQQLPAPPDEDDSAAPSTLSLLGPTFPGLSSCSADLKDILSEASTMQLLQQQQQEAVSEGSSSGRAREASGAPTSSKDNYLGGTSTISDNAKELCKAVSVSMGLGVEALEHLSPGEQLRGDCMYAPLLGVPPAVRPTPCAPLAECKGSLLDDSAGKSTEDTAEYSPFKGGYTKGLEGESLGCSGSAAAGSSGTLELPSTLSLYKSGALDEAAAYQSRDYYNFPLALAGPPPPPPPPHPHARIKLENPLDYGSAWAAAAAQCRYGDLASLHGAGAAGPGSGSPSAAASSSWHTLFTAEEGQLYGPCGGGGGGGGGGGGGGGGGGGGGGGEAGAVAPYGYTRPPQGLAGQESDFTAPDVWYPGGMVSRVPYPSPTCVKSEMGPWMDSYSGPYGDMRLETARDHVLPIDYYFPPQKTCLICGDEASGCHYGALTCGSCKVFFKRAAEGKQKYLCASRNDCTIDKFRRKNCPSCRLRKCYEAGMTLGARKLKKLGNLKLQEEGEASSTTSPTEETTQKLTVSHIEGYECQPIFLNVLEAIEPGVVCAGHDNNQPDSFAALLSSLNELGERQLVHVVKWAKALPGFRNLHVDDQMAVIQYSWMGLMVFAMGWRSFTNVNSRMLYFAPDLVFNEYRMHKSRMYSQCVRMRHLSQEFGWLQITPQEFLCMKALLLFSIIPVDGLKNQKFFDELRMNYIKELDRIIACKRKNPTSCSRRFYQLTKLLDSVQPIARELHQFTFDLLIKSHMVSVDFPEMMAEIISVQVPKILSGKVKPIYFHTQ
# Procedure, shortened: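 Test compounds at 15 concentrations were incubated for 16hr with MDA-kb2 reporter cells in presence of 3.0uM nilutamide (final). Signal: ONE-Glo luciferase luminescence.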
# [20] = target: Progesterone receptor (Homo sapiens) (UniProt P06401); experiment: qHTS assay to identify small molecule antagonists of the progesterone receptor (PR) signaling pathway (AID 1346795; active means well fitted inhibition curve with a large enough effect in the signal ratio in the repeat runs, not every such curve was filed as active; the % refers to the signal ratio)
# Procedure, shortened: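 PR-UAS-bla HEK293T cells with beta-lactamase reporter under UAS control, in 2% charcoal-stripped FBS, treated with compounds plus 1 nM promegestone (R5020, final) for 16 hr at 37C. Read-out: FRET beta-lactamase substrate fluorescence after 2 hr at room temperature.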
Compound,Potency [1],outcome [2],Potency [3],Potency [4],Potency [5],Potency [6],Potency [7],Potency [8],Potency [9],Potency [10],Potency [11],Potency [12],Potency [13],Potency [14],Potency [15],outcome [16],Potency [17],Potency [18],Potency [19],Potency [20]
OCCN1CCNCC1,inactive,inactive,inactive,inactive,inactive,inactive,inactive,inactive,inactive,inactive,inactive,inactive,inactive,inactive,inactive,inactive,inactive,inactive,,
Nc1ccc(O)cc1,7.99 µM (active) and inactive,inactive,inactive,56.6 µM (active) and inactive,inactive,63.5 µM (active) and inactive,inactive,inactive,inactive,31.8 µM (active) and inactive,inactive,inactive,inactive,inactive,inactive,inactive,inactive,inactive,5.04 µM (active) and inactive,
C=CS(=O)(=O)O,inactive,inactive,inactive,inactive,inactive,inactive,inactive,inactive,,inactive,inactive,inactive,inactive,inactive,,inactive,inactive,inactive,,inactive
CC(C)(O)CCC(C)(C)O,inactive,inactive,inactive,inactive,inactive,inactive,inactive,inactive,inactive,inactive,inactive,inactive,inactive,inactive,inactive,inactive,inactive,inactive,inactive,inactive
COc1nc(C)nc(Cl)c1NC1=NCCN1,inactive,inactive,inactive,inactive,inactive,inactive,inactive,inactive,inactive,inactive,inactive,inactive,inactive,inactive,,inactive,inactive,inactive,,
O=Cc1ccc(Cl)cc1,inactive,inactive,inactive,inactive,inactive,inactive,,inactive,inactive,inactive,inactive,inactive,inactive,inactive,,,inactive,inactive,inactive,inactive
